Measured values as given in PubChem BioAssay AID1159580 (chemical genetic matrix, 2015).
Hit rate of the full screen: of about 5,500 compounds, about 2,000 (36%) were called active. Roughly 18% stayed inconclusive and do not appear here. No stated cut-off is given here; in the data, active means normalized growth mostly below about 0.91 (no sharp cut-off); inconclusive means no clear call, values can overlap the other calls; inactive means mostly above about 0.92. This is one part of the list.

Assay: chemical genetic growth profiling, strain panel (AID 1159580);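 further: tested at 20 µM; growth read once vehicle control cultures reached saturation at 30 °C; 1 = growth at the plate median or of vehicle wells; lower values mean less growth of the strain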
Details: growth OD
[1] = S. cerevisiae deletion strains, locus YDL101C, strain DUN1, hits give low values
[2] = S. cerevisiae deletion strains, locus YHR030C, strain SLT2, hits give low values

Measured: normalized growth

OC(c1ccccc1)(c1ccccc1)c1ccncc1
inactive: S. cerevisiae deletion strains, locus YAL013W, strain DEP1, hits give low values 1.05 | S. cerevisiae deletion strains, locus YBR229C, strain ROT2, hits give low values 1 | [1] 1 | S. cerevisiae deletion strains, locus YDR150W, strain NUM1, hits give low values 1.01 | S. cerevisiae deletion strains, locus YEL061C, strain CIN8, hits give low values 0.991 | S. cerevisiae deletion strains, locus YGR078C, strain PAC10, hits give low values 1.02 | S. cerevisiae deletion strains, locus YGR229C, strain SMI1, hits give low values 0.997 | [2] 1.03 | S. cerevisiae deletion strains, locus YHR087W, strain rtc3, hits give low values 1.02 | S. cerevisiae deletion strains, locus YJR043C, strain POL32, hits give low values 1.01 | S. cerevisiae deletion strains, locus YJR075W, strain HOC1, hits give low values 0.984 | S. cerevisiae deletion strains, locus YKL190W, strain CNB1, hits give low values 0.996 | S. cerevisiae deletion strains, locus YLR039C, strain RIC1, hits give low values 1.03 | S. cerevisiae deletion strains, locus YLR058C, strain SHM2 (second series), hits give low values 0.996 | S. cerevisiae deletion strains, locus YLR085C, strain ARP6, hits give low values 1.19 | S. cerevisiae deletion strains, locus YLR262C, strain YPT6, hits give low values 0.997 | S. cerevisiae deletion strains, locus YML094W, strain GIM5, hits give low values 1.04 | S. cerevisiae deletion strains, locus YMR219W, strain ESC1, hits give low values 0.999 | S. cerevisiae deletion strains, locus YMR263W, strain SAP30, hits give low values 1.03 | S. cerevisiae deletion strains, locus YNL128W, strain TEP1, hits give low values 0.999 | S. cerevisiae deletion strains, locus YNL153C, strain GIM3, hits give low values 1.02 | S. cerevisiae deletion strains, locus YNL298W, strain CLA4 (second series), hits give low values 1.01 | S. cerevisiae deletion strains, locus YNL322C, strain KRE1, hits give low values 1 | S. cerevisiae deletion strains, locus YNR030W, strain Alg12, hits give low values 1.03 | S. cerevisiae deletion strains, locus YPL055C, strain LGE1, hits give low values 1.09 | S. cerevisiae deletion strains, locus YPL241C, strain CIN2, hits give low values 1.1 | S. cerevisiae deletion strains, locus YPR135W, strain CTF4, hits give low values 1.14 | S. cerevisiae strains, strain wild type, hits give low values 1.01

Cc1ccc(-c2csc(-c3ccncc3)n2)cc1
active: S. cerevisiae deletion strains, locus YAR019C, strain CDC15, hits give low values 0.888 | [1] 0.912 | S. cerevisiae deletion strains, locus YDL132W, strain cdc53, hits give low values 0.891 | S. cerevisiae deletion strains, locus YDR477W, strain SNF1, hits give low values 0.68 | S. cerevisiae deletion strains, locus YER123W, strain YCK3, hits give low values 0.615 | S. cerevisiae deletion strains, locus YER133W, strain GLC7, hits give low values 0.661 | S. cerevisiae deletion strains, locus YFR028C, strain CDC14, hits give low values 0.89 | S. cerevisiae deletion strains, locus YGR092W, strain DBF2, hits give low values 0.441 | [2] 0.423 | S. cerevisiae deletion strains, locus YJL095W, strain BCK1, hits give low values 0.374 | S. cerevisiae deletion strains, locus YKL193C, strain SDS22, hits give low values 0.879 | S. cerevisiae deletion strains, locus YLR113W, strain HOG1, hits give low values 0.653 | S. cerevisiae deletion strains, locus YMR277W, strain FCP1, hits give low values 0.865 | S. cerevisiae deletion strains, locus YOL078W, strain AVO1, hits give low values 0.866 | S. cerevisiae deletion strains, locus YPL031C, strain PHO85, hits give low values 0.649 | S. cerevisiae deletion strains, locus YPL204W, strain HRR25, hits give low values 0.618 | S. cerevisiae deletion strains, locus YPL256C, strain CLN2, hits give low values 0.697 | S. cerevisiae deletion strains, strain TSCII, hits give low values 0.873
inactive: S. cerevisiae deletion strains, locus YBL105C, strain PKC1, hits give low values 0.928 | S. cerevisiae deletion strains, locus YBR135W, strain CKS1, hits give low values 0.903 | S. cerevisiae deletion strains, locus YBR136W, strain MEC1, hits give low values 0.912 | S. cerevisiae deletion strains, locus YBR160W, strain CDC28, hits give low values 0.909 | S. cerevisiae deletion strains, locus YDL017W, strain CDC7, hits give low values 0.922 | S. cerevisiae deletion strains, locus YDL028C, strain MPS1, hits give low values 0.898 | S. cerevisiae deletion strains, locus YDL108W, strain KIN28, hits give low values 0.914 | S. cerevisiae deletion strains, locus YDL214C, strain PRR2, hits give low values 0.781 | S. cerevisiae deletion strains, locus YDR052C, strain DBF4, hits give low values 0.938 | S. cerevisiae deletion strains, locus YDR054C, strain cdc34, hits give low values 0.879 | S. cerevisiae deletion strains, locus YDR226W, strain ADK1, hits give low values 0.905 | S. cerevisiae deletion strains, locus YFL009W, strain cdc4, hits give low values 0.89 | S. cerevisiae deletion strains, locus YFL029C, strain CAK1, hits give low values 0.89 | S. cerevisiae deletion strains, locus YFR003C, strain YPI1, hits give low values 0.921 | S. cerevisiae deletion strains, locus YFR019W, strain FAB1, hits give low values 0.859 | S. cerevisiae deletion strains, locus YGR040W, strain KSS1, hits give low values 0.718 | S. cerevisiae deletion strains, locus YGR052W, strain FMP48, hits give low values 0.717 | S. cerevisiae deletion strains, locus YHR079C, strain IRE1, hits give low values 0.674 | S. cerevisiae deletion strains, locus YHR082C, strain KSP1, hits give low values 0.747 | S. cerevisiae deletion strains, locus YHR205W, strain SCH9, hits give low values 0.72 | S. cerevisiae deletion strains, locus YIL147C, strain SLN1, hits give low values 0.915 | S. cerevisiae deletion strains, locus YJL128C, strain PBS2, hits give low values 0.919 | S. cerevisiae deletion strains, locus YJL157C, strain FAR1, hits give low values 0.764 | S. cerevisiae deletion strains, locus YJR016C, strain ILV3, hits give low values 0.922 | S. cerevisiae deletion strains, locus YJR066W, strain TOR1 (second series), hits give low values 0.753 | S. cerevisiae deletion strains, locus YJR066W, strain TOR1, hits give low values 0.53 | S. cerevisiae deletion strains, locus YKL048C, strain ELM1, hits give low values 0.928 | S. cerevisiae deletion strains, locus YKL067W, strain YNK1, hits give low values 0.758 | S. cerevisiae deletion strains, locus YKL101W, strain HSL1, hits give low values 0.872 | S. cerevisiae deletion strains, locus YKL203C, strain TOR2, hits give low values 0.782 | S. cerevisiae deletion strains, locus YLR133W, strain CKI1, hits give low values 0.837 | S. cerevisiae deletion strains, locus YLR403W, strain SFP1, hits give low values 0.706 | S. cerevisiae deletion strains, locus YML070W, strain DAK1, hits give low values 0.788 | S. cerevisiae deletion strains, locus YMR001C, strain CDC5, hits give low values 0.91 | S. cerevisiae deletion strains, locus YMR205C, strain PFK2 (second series), hits give low values 0.771 | S. cerevisiae deletion strains, locus YNL006W, strain LST8, hits give low values 0.925 | S. cerevisiae deletion strains, locus YNL020C, strain ARK1, hits give low values 0.842 | S. cerevisiae deletion strains, locus YNL161W, strain CBK1, hits give low values 0.909 | S. cerevisiae deletion strains, locus YNL183C, strain NPR1, hits give low values 0.672 | S. cerevisiae deletion strains, locus YNL207W, strain RIO2, hits give low values 0.905 | S. cerevisiae deletion strains, locus YNL222W, strain SSU72, hits give low values 0.897 | S. cerevisiae deletion strains, locus YNL307C, strain MCK1 (second series), hits give low values 0.773 | S. cerevisiae deletion strains, locus YOL136C, strain PFK27, hits give low values 0.814 | S. cerevisiae deletion strains, locus YOR061W, strain CKA2, hits give low values 0.89 | S. cerevisiae deletion strains, locus YOR119C, strain RIO1, hits give low values 0.719 | S. cerevisiae deletion strains, locus YOR231W, strain MKK1, hits give low values 0.691 | S. cerevisiae deletion strains, locus YOR329C, strain SCD5, hits give low values 0.92 | S. cerevisiae deletion strains, locus YPL153C, strain RAD53, hits give low values 0.688 | S. cerevisiae deletion strains, locus YPL209C, strain IPL1, hits give low values 0.913 | S. cerevisiae deletion strains, locus YPR025C, strain CCL1, hits give low values 0.914 | S. cerevisiae deletion strains, locus YPR106W, strain ISR1, hits give low values 0.924 | S. cerevisiae deletion strains, locus YPR111W, strain DBF20, hits give low values 0.902 | S. cerevisiae deletion strains, strain NNK1, hits give low values 0.911
